Most compounds without a hit are left out; they make up all but 4.7% or so of the library.
TRHR agonist: agonists of human TRH receptor; P34981; 0.18% of 360,000 active; AID 493084; activation, % at 2 µM; TRHR cells, calcium flux fluo-8, FDSS agonist mode; note: 0% is about no effect
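TRHR-expressing cells loaded with fluo-8 calcium dye; 23 nL library compound pin-transferred, kinetic FDSS fluorescence (Ex 480/Em 530) recorded about 180 s for agonist-induced calcium release, before a 10 nM TRH EC20 addition for potentiator mode.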
TRHR PAM: allosteric enhancers of human TRH receptor. TRHR cells, fluo-8 calcium fluorescence, EC20 TRH enhancement. enhancement, % at 2 µM. 0.66% of 360,000 active. P34981. AID 493056; in the data active = enhancement above about 30%; note: 0% is about no effect
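TRHR-expressing cells loaded with fluo-8 calcium dye were read kinetically (ex 480/em 530) during compound addition, then stimulated with an EC20 of TRH (10 nM final). Enhancement of the Gq-mediated intracellular calcium response was scored.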
D1 agonist: activates the human D1 dopamine receptor; P21728; HEK293 T-REx D1 cells, calcium flux, agonist mode; activation, % at 2 µM; 1% of 360,000 active; AID 504660; note: 0% is about no effect
Target sequence (P21728 whole entry, looked up): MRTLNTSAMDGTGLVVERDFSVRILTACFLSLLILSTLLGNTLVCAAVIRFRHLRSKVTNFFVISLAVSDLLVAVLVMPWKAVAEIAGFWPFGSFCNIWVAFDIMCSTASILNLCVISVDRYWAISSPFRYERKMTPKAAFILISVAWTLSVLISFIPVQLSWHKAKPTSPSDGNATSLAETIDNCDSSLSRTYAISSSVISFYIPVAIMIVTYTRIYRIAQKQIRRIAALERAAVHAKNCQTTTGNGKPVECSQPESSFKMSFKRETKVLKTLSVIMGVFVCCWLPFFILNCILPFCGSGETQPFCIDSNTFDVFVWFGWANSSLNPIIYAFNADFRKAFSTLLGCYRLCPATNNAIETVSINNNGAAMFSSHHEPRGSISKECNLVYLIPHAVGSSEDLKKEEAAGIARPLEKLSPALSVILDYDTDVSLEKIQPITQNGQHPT
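Tetracycline-induced HEK293 TREx D1 cells, force-coupled to calcium signalling, were dye-loaded with a no-wash calcium kit. Compound was pin-added after a 10 s baseline. Fluorescence was read kinetically at 1 cycle/s for 180 s, with calcium rises flagged as agonism.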
D1 antag: antagonists of human D1 dopamine receptor; P21728; HEK293 TREx D1 cells, calcium flux, dopamine EC80; hits give low values; activity change, negative = inhibition, % at 10 µM; 3.2% of 360,000 active; AID 504652; in the data active = activity change below about -30%; note: % is set by controls: 0 for no effect and ±100 for the full control effect
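Tetracycline-induced HEK293 T-REx cells with force-coupled D1 receptor were loaded with a no-wash calcium dye. Compound was added after a 10 s baseline and read kinetically for 180 s; EC80 dopamine was then added and calcium flux followed another 180 s.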
D1 PAM: human D1 dopamine receptor positive modulation; AID 504651; HEK293 TREx D1 cells, calcium flux, dopamine EC20 potentiation; P21728; 0.036% of 360,000 active; potentiation, % at 10 µM; in the data active = potentiation above about 30%; note: 0% is about no effect
* marks the source's active call; other numbers are inactive results; ! = not active in a repeat. Cut-off read from the data, not from the text of the source, unless noted: active = activation above about 30%; inactive = the rest.

SMILES	TRHR agonist	TRHR PAM	D1 agonist	D1 antag	D1 PAM
CCN(CC)c1ccc(C=C2C(=O)OC(c3ccccc3)OC2=O)cc1 (configuration not stated)	-0.1	5.9	0.2	-2.9	-0.3
CCC(=O)c1ccc(OCC(=O)NC2CCCC2)cc1	0.2	-6.4	3.9	-8.3	-7.8
COc1cccc(-c2c(C(=O)N/N=C/c3cccs3)nnn2-c2nonc2N)c1	5.6	22.4	60.7*	32.7	9.7
CC(C)COP(=O)(c1ccc(N(C)C)cc1)C(O)c1cccnc1 (configuration not stated)	-0.5	1.3	2.5	-86.5*	-5.2
CC1=NN(c2cccc(F)c2)C(=O)/C1=C/c1ccc(N(C)C)cc1	-0.1	-27.1	-0.9	-84.8*	-13.8
COc1ccc(C(CCNCc2ccc(OC(C)C)cc2)c2ccccc2OC)cc1 (configuration not stated)	1.5	5.1	58.7*	10.1	3.1
c1ccc2c(c1)OCCOCCOCCOCCOc1ccccc1OCCOCCOCCO2	0.8	-6.8	21.8	-31.8*	-10.9
N=c1n(CCN2CCOCC2)c2ccccc2n1CC(O)COc1ccccc1 (configuration not stated)	-0.1	5.7	0.2	-10.4	-2.1
Cc1ccc(C(=O)n2nc(C)c(S(=O)(=O)N3CCCCCC3)c2C)cc1	-0.1	-4.4	5.4	-11.7	-1.6
Cc1ccc(Cl)cc1N1CCN(C(=O)CCCCCn2c(=O)[nH]c3ccccc3c2=O)CC1	0.3	8.2	3.1	3.7	2.9
Cc1cccn2c(=O)cc(CSc3nnc(NC(=O)c4ccc(F)cc4)s3)nc12	0.0	-2.5	0.1	-3.2	-0.1
O=[N+]([O-])c1cc(Br)c2nsnc2c1N1CCOCC1	14.0	-2.6	0.9	-44.5*	-7.2
CCn1cc(C(=O)Nc2ccc(C(C)C)cc2)c2cc(OC)c(OC)cc2c1=O	0.2	-5.4	4.6	0.1	-0.8
CC(C)(C)OC(=O)Cc1nnc(-c2nc3ccccc3[nH]2)o1	1.8	-0.8	2.0	-32.8*	4.0
Cc1cc(OCC(=O)OCC(=O)NC2CCCCC2C)ccc1Cl (configuration not stated)	0.5	0.2	5.4	-31.8*	-8.5
COc1ccc(-c2nc(NC(C)=O)sc2-c2ccccc2)cc1	-1.6	-5.1	3.0	-32.5*	-14.2
CCOC(=O)c1ccc(N2NC(=O)/C(=C/c3ccc(OC(=O)c4ccco4)c(OC)c3)C2=O)cc1	1.2	-4.6	1.4	-2.2	-3.6
O=C(NN1C(=O)C2CC=C(Cl)CC2C1=O)c1ccncc1 (configuration not stated)	0.1	-2.8	0.1	4.3	-9.2
Cc1ccc(CNC(=O)c2nccnc2C(=O)O)cc1	0.5	-8.6	2.0	-27.7	-5.0
Cc1nn(Cc2ccccc2)c2c1C(c1cccc(Cl)c1)C(C#N)=C(N)O2 (configuration not stated)	-0.6	-1.0	-0.6	19.4	-11.7
Cn1cc(S(=O)(=O)c2ccccc2)c(=O)c2cc(F)c(N3CCOCC3)cc21	0.9	3.0	10.2	-84.6*!	-4.8
Cc1ccc(NC(=O)CSc2nncn3c2cc2sccc23)cc1F	0.0	3.6	0.1	3.0	-4.0
CCC(Sc1nc2ccsc2c(=O)n1-c1ccc(Cl)c(C)c1)C(=O)NCc1ccco1 (configuration not stated)	-0.4	-4.5	4.8	-18.8	7.3
CCn1nc(C)c(CNC(=O)CCc2nnc(Cc3c[nH]c4ccccc34)o2)c1C	-0.7	-3.8	1.9	-48.6*	-8.5
COc1ccc(CNCCC(c2ccc(OC)cc2)c2ccccc2OC)cc1 (configuration not stated)	0.9	3.5	30.4*	-4.4	-1.1
SMILES	TRHR agonist	TRHR PAM	D1 agonist	D1 antag	D1 PAM
CCc1cc2c(=O)c(-c3nc(C)cs3)coc2cc1OC(C)C(=O)NCCO (configuration not stated)	-0.2	-5.8	-0.1	-33.2*	-2.4
Cc1cc(NC(=O)C2CCN(C(=O)c3ccco3)CC2)ccc1Br	-1.0	-2.7	8.6	-36.6*	-5.4
COc1cccc(C(=O)NC2CC3CCC(C2)N3Cc2ccccc2)c1 (configuration not stated)	0.2	-3.1	7.4	-49.0*	0.1
Cc1ccc(NC(=S)NC2CCN(Cc3ccccc3)CC2)cc1C	1.3	15.7	21.2	-82.3*	-11.6
COc1ccc(C(Nc2ccccn2)c2ccc3ccc(C)nc3c2O)cc1C (configuration not stated)	0.0	-1.9	6.7	-6.6	-1.6
COc1ccc(CC(=O)OCC(=O)NC2CC2)cc1	0.1	12.4	-0.5	0.4	-2.1
Cc1cc(N)n2nc(-c3ccccc3)cc2n1	-0.1	3.3	1.3	-40.6*	-8.3

Screens (PubChem)
